# The whole screen tested about 65,000 compounds, of which about 2,100 (3.2%) showed an effect of 50% or more. The median lay at about -52%. The sample as a whole holds a higher share of strong results than the screen did.
# Test system: Plasmodium falciparum
# Experiment: Screen against P. falciparum Asexual Blood Stage (ABS), at 5uM
# Format: functional, Dd2
# Details: tested at 5 uM
row,Structure (SMILES),INHIBITION [%]
1,CC(C)c1nc(C2CCCN2CCS(=O)(=O)c2ccccc2)no1 (stereo not given),-158
2,CC(C)Nc1nc2c(cc1C(=O)NCC1CC1)CCN(CC1CC1)CC2,-7.32
3,O=C(CNC(=O)c1cnccn1)Nc1ncc[nH]1,-51.8
4,Cc1cc(C)n(CC2CN(CCOc3ccc(C#N)cc3)CCO2)n1 (stereo not given),-114
5,CCn1cc2c(n1)CN(Cc1sccc1C)CC2COCC1CC1 (stereo not given),-6.58
6,COc1ccc(CN)c(OC(F)F)c1,-30
7,Cc1nccc(N[C@H]2CN(CC(C)(C)N3CCOCC3)C[C@@H]2C2CC2)n1,63.5
8,CCOc1ccc(CNC(C)c2cccc(S(=O)(=O)NC)c2)cc1 (stereo not given),47.6
9,COc1ccc(CC(=O)NC(C)c2nc3cccnc3n2C(C)C)cc1 (stereo not given),-100
10,CC(C)(C)n1ncc2c1CCCC2NCc1cccc2c1OCO2 (stereo not given),56.8
11,CO[C@@H]1CCN(Cc2ccc(C)o2)[C@H]1Cc1ccccc1,-45.5
12,c1cc(-c2nc(C3CCN(Cc4ccsc4)CC3)no2)ccn1,-4.11
13,CCN1CCN2CCCN(S(=O)(=O)c3cccc(F)c3)C2C1=O (stereo not given),24.6
14,Cc1noc(C)c1CN1CC[C@@H](OCC2CC2)[C@@H](Cc2ccccc2)C1,26.2
15,Cc1nc(CNC2CCN(Cc3ccccc3)C2)sc1C (stereo not given),7.17
16,O=C1CC(c2ccncc2)C2(CCN(CCc3ccccc3)CC2)N1 (stereo not given),-55.3
17,CCn1nccc1CNC(=O)Cn1cc2c(n1)c(C)nn2C(C)C,-127
18,CC(C)C(=O)N1CCC2(CC1)COCCN2Cc1ccc(F)cc1,-29.9
19,Cc1[nH]c2ccccc2c1-c1ccnc(N[C@@H](C)CO)n1,-21.2
20,CCc1cc(N2CCSCC2)n2nc(C)c(C)c2n1,-90.3
21,O=C(c1cc(Cl)ccc1OC1CCN(C2CCCC2)CC1)N1CC(O)C1,-96
22,COc1ccccc1N1CCC(CNS(=O)(=O)c2c(C)nn(C)c2C)C1 (stereo not given),-22.2
23,Cc1ccccc1C1(CNCc2cnc(N3CCOCC3)nc2)CC1,50.8
24,Cc1ccc(CN(Cc2ccncc2)C2CCN(C)CC2)s1,34.9

row,Structure (SMILES),INHIBITION [%]
1,CN1CCN(C(=O)c2occc2CN2C(=O)Cc3ccccc32)CC1,54.3
2,CCOCC(O)CN1CCN(C(=O)c2ccc(C)nc2)CC1 (stereo not given),60.7
3,COc1ccc(CN2CCC3(CC2)CN(c2ccccn2)CCO3)cc1,62.3
4,CCN(CC)Cc1ccc(C(=O)NC2CCc3cc(Cl)ccc32)o1 (stereo not given),56
5,CC(C)NCc1cccnc1N1CCN(c2ccccn2)CC1,3.69
6,CN(C)CC(=O)N1CCCC1c1cncc(Oc2ccc(F)cc2)n1 (stereo not given),61.2
7,O=C(NCCNc1cncc(Br)c1)c1ccc(O)cc1,52.2
8,NC(=O)c1cccc(CN2CCc3c(ncn3C3CC3)C2)c1,-158
9,Fc1ccc(C2(NCc3ccccc3)CCOCC2)cc1,64.2
10,CCOC(=O)CNC(=O)NCc1cc(C)n(-c2ccccc2OC)c1C,-24.9
11,CCNCCOc1ccc(-c2cc(N)nc3[nH]ccc23)cc1,51.3
12,Cn1ccnc1C(NCc1ccc(Br)cc1)c1ccccc1 (stereo not given),52.2
13,c1ncn(Cc2ccc(CNCc3ccc4c(c3)OCCO4)cc2)n1,0.0598
14,CCCc1cncnc1N1CCC(NCc2ccncc2)CC1,66.1
15,CN1CCO[C@@H]2CN(S(=O)(=O)c3ccc(F)cc3)CC[C@@H]2C1,62.7
16,CN(C)[C@@H]1C[C@@H](CO)N(C(=O)Nc2ccc(SC(F)(F)F)cc2)C1,7.77
17,CCOc1ccc(OCCN2CCC(N3CCNC3=O)CC2)cc1,-43.4
18,COc1cccc(CNc2ccc(F)c(Cl)c2)c1O,-117
19,Cc1cc(CN2CCC(C3CCN(CC(C)C)CC3)C2)[nH]n1 (stereo not given),-10.5
20,Cc1nc(N2CCOCC2)nc2c1CCN(C(=O)N1CCCC1)CC2,-112
21,COCCn1cncc1Cn1cccc(C(F)(F)F)c1=O,-90.4
22,CC(C)Cc1noc(CN2CCN(CCO)CC2)n1,0.0946
23,CNS(=O)(=O)c1cccc(C(C)NCc2ccco2)c1 (stereo not given),2.96
24,CCCN1CCC(NC(=O)c2csc(C)c2C)CC1,-48.6

row,Structure (SMILES),INHIBITION [%]
1,CN1CCC(CCc2ccnc(NC(=O)c3ccccn3)c2)CC1,-102
2,CC(C)c1nn(C)c(N2CCOCC2)c1CNCc1cscn1,-72.2
3,COc1ccc(-n2cccn2)c(CN2CCC3(CCNCC3)C2)c1,31.9
4,Cc1cc(C(=O)NC2CCCc3c2cnn3-c2cccc(C)c2C)[nH]n1 (stereo not given),-1.74
5,CN(C)CC(C)(C)Cn1cnc(-c2ccccc2)c1-c1ccncc1,1.44
6,CNC(=O)c1cn2cc(-c3ccccc3Cl)n(CC=C(C)C)c(=O)c2n1,68.2
7,CCOC[C@]12COC[C@H]1CN(Cc1cccc(OC)c1)C2,3.19
8,Cc1nc(Oc2ccccc2Cl)sc1C(=O)O,-103
9,CC(=O)N(C)Cc1ccccc1NC(=O)N(C)CCc1cccs1,-28.3
10,Cc1ccc2nc(C3CCCN3Cc3nnc(C)s3)[nH]c2c1 (stereo not given),-102
11,Cc1cc(C)n(C2CN(CC(O)c3ccc(C(F)(F)F)cc3)C2)n1 (stereo not given),65.4
12,CCCn1cc(CN2CCC(c3[nH]ncc3S(C)(=O)=O)C2)cn1 (stereo not given),-45.2
13,COc1ccc(CNCc2c(C(C)C)nn(C)c2OC)cn1,60.8
14,Cc1ccc([C@]2(O)CC[C@H]3CN(Cc4cccc(Cl)c4Cl)C[C@H]32)nc1,-9.78
15,Cc1ccccc1-c1cncc(C2CCN(C)CC2)n1,-69.9
16,CC(C)CC(=O)N1CC(=O)c2sc(Nc3ccc(F)cc3F)nc2C1,-30.6
17,COc1cc(CNCc2ccc(NC(=O)NC(C)C)cc2)cc(OC)c1,-65.3
18,CC(NC(=O)CN1CCN(c2ccncc2Cl)CC1)c1ccco1 (stereo not given),-106
19,COc1ccc(-c2csc3c2c(N)nc(=O)n3CC(N)=O)cc1,-61.4
20,CCc1cnc(C)nc1NCCN1CCCCCC1,44.7
21,Cc1cc2c(=O)n3c(nc2s1)CCN(Cc1[nH]cnc1C)CC3,-96.3
22,c1cncc(N2CCCn3nnc(CN4CCCCC4)c3C2)c1,-88.4
